For orientation: AC50 means the concentration giving half of the maximal activity seen.

This is an account of results in PubChem BioAssay (EPA / NIEHS).

Read-out in test [1]: Human Leukocyte Antigen - DR isotype (HLADR), HLA-DRA (gene 3122)
Nature of the test: BSK_BE3C_HLADR: BioMAP Diversity Plus: BE3C Assay for Human Leukocyte Antigen - DR isotype (HLADR) Biomarker Activity (AID 2283032). As to conditions: primary human bronchial epithelial cells; actives raise or lower the signal. A digest of the protocol:
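ELISA read-out of HLA-DR on human lung bronchial epithelial primary cells, measured 24 h post-dosing. Both increases and decreases were scored relative to DMSO vehicle.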

Read-out in test [2]: Vascular cell adhesion molecule 1 (VCAM1), VCAM1 (gene 7412)
Nature of the test: BSK_4H_VCAM1: BioMAP Diversity Plus: 4H Assay for Vascular cell adhesion molecule 1 (VCAM1) Biomarker Activity (AID 2283033).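 As to outcome: cell-surface VCAM-1 protein measured by ELISA.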 As to conditions: primary human endothelial cells (HUVEC); actives raise or lower the signal. A digest of the protocol: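 ELISA read-out of VCAM-1 on human umbilical vein endothelium 24 hours after chemical dosing; gain or loss of signal was fitted relative to DMSO, with sulforhodamine B staining of parallel cultures flagging overt cytotoxicity.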

Read-out in test [3]: Interferon-gamma inducible Protein 10 (IP10), CXCL10 (gene 3627)
Nature of the test: BSK_BE3C_IP10: BioMAP Diversity Plus: BE3C Assay for Interferon-gamma inducible Protein 10 (IP10) Biomarker Activity (AID 2283034). As to conditions: primary human bronchial epithelial cells; actives raise or lower the signal. The gist of the method: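 Chemical is dosed onto human lung bronchial epithelial primary cells, cultures are incubated 24 h, and IP-10 is then quantified by ELISA. Gain or loss of signal is fitted in both directions relative to DMSO.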

Read-out in test [4]: Transforming growth factor beta 1 (TGFb1), TGFB1 (gene 7040)
Nature of the test: BSK_BE3C_TGFb1: BioMAP Diversity Plus: BE3C Assay for Transforming growth factor beta 1 (TGFb1) Biomarker Activity (AID 2283036;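 as to outcome: TGF-b1 protein level measured by ELISA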). As to conditions: primary human bronchial epithelial cells; actives raise or lower the signal. A digest of the protocol: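 Primary human lung bronchial epithelial cells; compound exposure 24 h; TGF-b1 by ELISA; bidirectional fit, DMSO baseline. Parallel SRB total-protein staining for cytotoxicity.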

Read-out in test [5]: Plasminogen activator inhibitor-1 (PAI1), SERPINE1 (gene 5054)
Description: BSK_BE3C_PAI1: BioMAP Diversity Plus: BE3C Assay for Plasminogen activator inhibitor-1 (PAI1) Biomarker Activity (AID 2283037). As to conditions: primary human bronchial epithelial cells; actives raise or lower the signal. A digest of the protocol:
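Primary human lung bronchial epithelial cells; chemical dosing; 24 h; PAI-1 measured by ELISA; bidirectional fit referenced to DMSO as negative control.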

Read-out in test [6]: urokinase plasminogen activator (uPA), PLAU (gene 5328)
Description: BSK_BE3C_uPA: BioMAP Diversity Plus: BE3C Assay for urokinase plasminogen activator (uPA) Biomarker Activity (AID 2283038).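 As to outcome: uPA protein level quantified by ELISA in cell cultures; uPA read one day after compound addition.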 Conditions: primary human bronchial epithelial cells; actives raise or lower the signal. The gist of the method:
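ELISA for uPA on human primary bronchial epithelial cultures 24 h post-treatment, gain or loss against DMSO. Parallel SRB staining (0.1% after 10% TCA fixation, 560 nm) assessed overt cytotoxicity.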

Read-out in test [7]: Urokinase-type plasminogen activator receptor (uPAR), PLAUR (gene 5329)
Description: BSK_BE3C_uPAR: BioMAP Diversity Plus: BE3C Assay for Urokinase-type plasminogen activator receptor (uPAR) Biomarker Activity (AID 2283039).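 As to outcome: cells exposed to compound for one day before measurement.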 As to conditions: primary human bronchial epithelial cells; actives raise or lower the signal. A digest of the protocol: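 Human bronchial epithelial primary cells; chemical exposure 24 h; uPAR by ELISA; bidirectional fit vs DMSO control.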

Read-out in test [8]: Interleukin-6 (IL6), IL6 (gene 3569)
Nature of the test: BSK_CASM3C_IL6: BioMAP Diversity Plus: CASM3C Assay for Interleukin-6 (IL6) Biomarker Activity for (AID 2283040). Conditions: primary human coronary artery smooth muscle cells; actives raise or lower the signal.

Read-out in test [9]: Tissue plasminogen activator (tPA), PLAT (gene 5327)
Nature of the test: BSK_BE3C_tPA: BioMAP Diversity Plus: BE3C Assay for Tissue plasminogen activator (tPA) Biomarker Activity (AID 2283041).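 As to outcome: tPA level quantified by ELISA one day after compound addition.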 As to conditions: primary human bronchial epithelial cells; actives raise or lower the signal. A digest of the protocol: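 Primary human lung bronchial epithelial cultures receive test chemical; after 24 h, tPA is quantified by ELISA, and gain or loss of signal is fitted bidirectionally relative to DMSO baseline.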

Read-out in test [10]: Interleukin-8 (IL8), CXCL8 (gene 3576)
Nature of the test: BSK_CASM3C_IL8: BioMAP Diversity Plus: CASM3C Assay for Interleukin-8 (IL8) Biomarker Activity (AID 2283042).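 Also: IL-8 protein level quantified by ELISA.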 Conditions: primary human coronary artery smooth muscle cells; actives raise or lower the signal.

Read-out in test [11]: Human Leukocyte Antigen - DR isotype (HLADR), HLA-DRA (gene 3122)
Description: BSK_CASM3C_HLADR: BioMAP Diversity Plus: CASM3C Assay for Human Leukocyte Antigen - DR isotype (HLADR) Biomarker Activity (AID 2283043).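 Also: cell-surface HLA-DR protein level quantified by ELISA.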 Conditions: primary human coronary artery smooth muscle cells; actives raise or lower the signal.

Read-out in test [12]: Macrophage colony-stimulating factor (MCSF), CSF1 (gene 1435)
Description: BSK_CASM3C_MCSF: BioMAP Diversity Plus: CASM3C Assay for Macrophage colony-stimulating factor (MCSF) Biomarker Activity (AID 2283044).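 Also: M-CSF protein amount quantified by ELISA after 24 h exposure.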 Conditions: primary human coronary artery smooth muscle cells; actives raise or lower the signal.

Read-out in test [13]: Low-density lipoprotein receptor (LDLR), LDLR (gene 3949)
Description: BSK_CASM3C_LDLR: BioMAP Diversity Plus: CASM3C Assay for Low-density lipoprotein receptor (LDLR) Biomarker Activity (AID 2283045).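 Also: LDLR protein level on the cell surface quantified by ELISA.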 As to conditions: primary human coronary artery smooth muscle cells; actives raise or lower the signal.

Read-out in test [14]: Monocyte Chemoattractant Protein-1 (MCP1), CCL2 (gene 6347)
Nature of the test: BSK_CASM3C_MCP1: BioMAP Diversity Plus: CASM3C Assay for Monocyte Chemoattractant Protein-1 (MCP1) Biomarker Activity (AID 2283046).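 Also: MCP-1 level quantified by ELISA 24 h after dosing.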 Conditions: primary human coronary artery smooth muscle cells; actives raise or lower the signal.

Test [15] is described as follows: BSK_CASM3C_Proliferation: Cell Proliferation Assessment in the BioMAP Diversity Plus: CASM3C Assay (AID 2283047).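 Also: sulforhodamine B total protein stain as relative cell number at 560 nm; sub-confluent cells exposed 48 h before staining; fitted both ways against DMSO so gain or loss of cell number.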 Conditions: primary human coronary artery smooth muscle cells.
Read-out in test [16]: Monokine induced gamma interferon (MIG), CXCL9 (gene 4283)
Nature of the test: BSK_CASM3C_MIG: BioMAP Diversity Plus: CASM3C Assay for Monokine induced gamma interferon (MIG) Biomarker Activity (AID 2283048). As to conditions: primary human coronary artery smooth muscle cells; actives raise or lower the signal.

Read-out in test [17]: serum amyloid A (SAA), SAA1 (gene 6288)
Description: BSK_CASM3C_SAA: BioMAP Diversity Plus: CASM3C Assay for serum amyloid A (SAA) Biomarker Activity (AID 2283049).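 Also: SAA protein level quantified by ELISA.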 As to conditions: primary human coronary artery smooth muscle cells; actives raise or lower the signal.

Test [18] in a line: BSK_CASM3C_SRB: Viability Assessment in the BioMAP Diversity Plus: CASM3C Assay (AID 2283050).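 Also: total protein by SRB staining as cytotoxicity measure in parallel cultures.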 As to conditions: primary human coronary artery smooth muscle cells.
Read-out in test [19]: Thrombomodulin, THBD (gene 7056)
Nature of the test: BSK_CASM3C_Thrombomodulin: BioMAP Diversity Plus: CASM3C Assay for Thrombomodulin Biomarker Activity (AID 2283051).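 Also: thrombomodulin protein level measured by ELISA 24 h after dosing.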 Conditions: primary human coronary artery smooth muscle cells; actives raise or lower the signal.

Read-out in test [20]: Monokine induced gamma interferon (MIG), CXCL9 (gene 4283)
Nature of the test: BSK_BE3C_MIG: BioMAP Diversity Plus: BE3C Assay for Monokine induced gamma interferon (MIG) Biomarker Activity (AID 2283035).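 As to outcome: MIG protein measured by ELISA in BE3C cultures after 24 h of dosing.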 Conditions: primary human bronchial epithelial cells; actives raise or lower the signal. A digest of the protocol:
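Primary human bronchial epithelial cells treated for 24 h; MIG levels measured by ELISA, fitted bidirectionally versus DMSO. Parallel SRB total-protein staining assessed cytotoxicity.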

Active and inactive are the calls of the source. The calls were made as follows: active = hit-call score of the fitted dose curve at least 0.9, where 1 is the maximum; inactive = score below 0.9.

On to `CC[C@H](C)[C@H]1O[C@]2(C=C[C@@H]1C)C[C@@H]1C[C@@H](C/C=C(\C)[C@@H](O[C@H]3C[C@H](OC)[C@@H](O[C@H]4C[C@H](OC)[C@@H](O)[C@H](C)O4)[C@H](C)O3)[C@@H](C)/C=C/C=C3\CO[C@@H]4[C@H](O)C(C)=C[C@@H](C(=O)O1)[C@]34O)O2` (tested in a mixture with another compound), for which the AC50 in test [1] is 5.87 µM (active); in [2], 11.6 µM (active); in test [3], 5.96 µM (active); in [4], 20 µM (active); in test [5], 5.51 µM (active); in [6] it was 5.41 µM (active). In addition, the AC50 in test [7] is 6.13 µM (active); in [8], 13.9 µM (active); in [9] it was 5.27 µM (active); in test [10] it was 17.4 µM (active); in test [11], 9.73 µM (active); in test [12], 20 µM (active). Further, the half-maximal activity concentration (AC50) in test [14] is 11.7 µM (active); in test [15], 6.85 µM (active); in test [16], 29.7 µM (active); in [18], 15 µM (active). The outcome in test [13], in test [17] and in [19] was inactive.
With `CNC(=O)CSP(=S)(OC)OC`, the result in [1], in [2], in test [3], in test [20], in [4] and in test [5] was inactive. In addition, the outcome in test [6], in test [7], in [8], in test [9], in test [10] and in test [11] was inactive. For the same compound, the outcome in test [12], in test [13], in [14], in test [15], in [16] and in [17] was inactive. Besides, the result in test [18] and in test [19] was inactive.
As for `CCC(C)(NC(=O)c1cc(Cl)c(C)c(Cl)c1)C(=O)CCl` (stereo not drawn), the AC50 was 13.6 µM (active) in test [1]; 10.5 µM (active) in test [2]; 34 µM (active) in test [3]; 32.8 µM (active) in test [20]; 29.7 µM (active) in test [6]; 31.5 µM (active) in [7]. Moreover, the AC50 is 11 µM (active) in [9]; 17.7 µM (active) in test [11]; 25.2 µM (active) in [12]; 22.9 µM (active) in test [14]; 18.5 µM (active) in [15]; 17.5 µM (active) in test [16]. Moreover, the values for the AC50 in test [17] and in test [18] were 14.4 µM (active) and 23.4 µM (active), respectively. For the same compound, the result in test [4], in test [8], in test [10], in test [13] and in test [19] was inactive.
Take `CC(C)N(C(=O)COc1nnc(C(F)(F)F)s1)c1ccc(F)cc1`: the result in [1], in test [2], in test [3], in [20], in test [4] and in test [5] was inactive. The outcome in [6], in test [7], in test [8], in test [9], in test [10] and in test [11] was inactive. Besides, the result in [12], in test [13], in [14], in test [15], in test [16] and in [17] was inactive. For the same compound, the outcome in test [18] and in test [19] was inactive.
For the compound `CCN(CC)C(=O)SCc1ccc(Cl)cc1`, the result in test [1], in test [2], in test [3], in test [20], in test [4] and in test [5] was inactive. For the same compound, the outcome in test [6], in test [7], in [8], in test [9], in test [10] and in test [11] was inactive. The outcome in test [12], in [13], in test [14], in test [16], in [17] and in test [18] was inactive. In test [19], the result was inactive. Besides, the AC50 in test [15] was 16.4 µM (active).
Turning to `COP(=S)(OC)Oc1ccc(SC)c(C)c1`, the result in [1], in test [2], in [3], in [20], in [4] and in [5] was inactive. Besides, the outcome in test [6], in test [8], in test [9], in test [10], in test [11] and in test [12] was inactive. Also, the outcome in [13], in test [14], in test [15], in test [16], in test [17] and in test [18] was inactive. In addition, the result in test [19] was inactive. For the same compound, in test [7], the AC50 is 0.148 µM (active).
As to `CCS(=O)(=O)c1cccnc1S(=O)(=O)NC(=O)Nc1nc(OC)cc(OC)n1`, the outcome in [1], in [2], in [3], in test [20], in [4] and in test [5] was inactive. The result in test [6], in [7], in [8], in test [9], in [10] and in test [11] was inactive. Moreover, the result in test [12], in [13], in [14], in [15], in test [16] and in [18] was inactive. Moreover, the outcome in [19] was inactive. Further, in [17], the AC50 is 16.4 µM (active).
